The values that follow come from PubChem BioAssay (NCI).

What all share (assay): NCI-60 one-dose screen, 48 h (100 = growth as untreated, 0 = no growth, -100 = all killed)
Common to all, as to conditions: 10 µM

Assay [1] deals with HT29 colon.
The test system of assay [2] is SNB-75 CNS.
Assay [3] has as its system SNB-19 CNS.
In assay [4] the test system is U251 CNS.
The test system of assay [5] is PC-3 prostate.
Assay [6] deals with SK-MEL-5 melanoma.
The test system of assay [7] is UACC-62 melanoma.
Assay [8] relates to LOX IMVI melanoma.
For assay [9], the system named is SK-MEL-28 melanoma.
The subject of assay [10] is SK-MEL-2 melanoma.

This is part of a sample that, as a whole, favours compounds with a hit. Of some 83,000 tested, about 20% had one in any assay.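 Single-dose data. Exposure time 48 hours. Values below 10 considered active.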 Unmarked numbers belong to inactive results. The source made the active and inactive calls.

For the compound `C#Cc1ccc(-n2c(/C=C/c3ccc(O)cc3)nc3ncccc3c2=O)cc1`, the growth in assay [1] is 109%; in [2] it was -1.11% (active); in assay [3] it was 82%; in assay [4], 62.5%; in [5], 65.3%; in [6], 22.3%. Moreover, the growth in [7] is 29.1%; in assay [8], 55.5%; in assay [9], 51.7%; in [10], 19.9%.
With `NC1=NC(=O)C(c2ccccc2)(c2ccccc2)S1`, the growth in assay [1] is 106%; in assay [2], 107%; in assay [3], 105%; in assay [4], 99.4%; in [5] it was 103%; in [6], 110%. Also, the growth in [7] was 98.2%; in assay [8], 101%; in assay [9], 101%; in assay [10], 101%.
Consider `CC(=O)N1N=C(c2ccc(Cl)cc2)CC1c1sc(Cl)nc1Cl` (stereo not given), for which the growth in assay [1] was 64.2%; in assay [2] it was 84.3%; in [3], 66.9%; in assay [4], 71.2%; in assay [5], 72.8%; in assay [6], 89.5%. For the same compound, the growth in assay [7] was 83.3%; in assay [8], 88.4%; in [9], 94.7%; in [10], 84.9%.
For the compound `CSc1nc(=O)n(Cc2ccc(Cl)cc2)c(=O)[nH]1`, the growth in [1] is 109%; in assay [2], 74.6%; in [3] it was 108%; in assay [4], 94.6%; in [5] it was 101%; in assay [6], 110%. For the same compound, the growth in assay [7] was 112%; in [8], 96.8%; in assay [9], 107%; in [10], 116%.
Take `CN(C)CCCn1c(=O)c2ccccc2c2cnc3[nH]ccc3c21`: the growth in [1] is -9.52% (active); in assay [2] it was 26.5%; in [3], 13.6%; in assay [4] it was 8.32% (active); in assay [5] it was -9.22% (active); in assay [6], 10.3%. Also, the growth was -20.2% (active) in assay [7], 1.3% (active) in [8], 21.1% in [9] and -8.38% (active) in assay [10].
Consider `N#CSCC1CC(O)(c2ccccc2)CC(c2ccc(Cl)cc2)O1` (stereo not given), for which the growth in assay [1] is 3.59% (active); in assay [2], 49.2%; in assay [3], 81.5%; in assay [4], 55.2%; in assay [5], 29.4%; in [6], 68.3%. Moreover, the growth in [7] is 56.5%; in [8], 13.1%; in assay [9], 72.1%; in [10], 40.5%.
Consider `COc1ccc(-n2c(SCc3cc(OC)c(OC)c(OC)c3)nc3ccc(C)cc3c2=O)cc1`, for which the growth in assay [1] is 21.9%; in assay [2], 44.4%; in assay [3], 83.7%; in [4] it was 69.1%; in [5], 75%; in assay [6] it was 54.9%. Moreover, the growth is 56.7% in [7], 63% in assay [8], 74% in assay [9] and 64.8% in assay [10].
`CSCCCNC(=O)c1ccc2c(c1)/C(=C/c1[nH]c(C)cc1C)C(=O)N2`: the growth in assay [1] was 31.2%; in assay [2], -1.79% (active); in assay [3], 60.7%; in assay [4], 43.6%; in [5], 11.4%; in [6], 30.5%. Also, the growth in [7] is 15.6%; in assay [8], 32.5%; in assay [9] it was 17.6%; in assay [10] it was -27.6% (active).
On to `COc1ccc(-c2nc3ncccn3c2-c2nnc(-c3ccc(F)cc3)o2)cc1`, for which the growth is 107% in assay [1]; 94.7% in assay [2]; 96.9% in [3]; 106% in [4]; 92.8% in [5]; 91.8% in assay [6]. The growth in [7] was 91.1%; in assay [8] it was 87.7%; in assay [9], 99.5%; in assay [10], 111%.
`CC12O[C@H](C[C@@H](O)[C@H]1O)n1c3ccccc3c3c4c(c5c6ccccc6n2c5c31)C(=O)N(CCCN)C4=O`: the growth is 11.3% in assay [1]; 49.8% in assay [2]; 26.9% in assay [3]; 14.8% in assay [4]; 34% in [5]; 40.6% in [6]. The growth is 47.8% in [7], 1.96% (active) in [8], 92.1% in assay [9] and 50.3% in assay [10].
For the compound `COc1ccc(Nc2cc(C)nc(NCCCNc3ccnc4cc(Cl)ccc34)n2)cc1`, the growth in assay [1] was -70.2% (active); in assay [2], -82.5% (active); in assay [3], 6.85% (active); in assay [4], -88.8% (active); in [5] it was 7.12% (active); in assay [6], -100% (active). Also, the growth in assay [7] was -89.8% (active); in assay [8] it was -80% (active); in assay [9] it was -100% (active); in [10] it was -94.6% (active).
With `Clc1ccc(/C=C2\CCCC3=C2N=C2SC=NN2C3c2ccc(Cl)cc2)cc1` (stereo not given), the growth in assay [1] was 60.7%; in [2], 93.2%; in [3], 96.5%; in [4], 84.6%; in assay [5], 96.3%; in assay [6], 101%. Besides, the growth is 80.2% in [7], 55.1% in [8], 98.4% in [9] and 113% in [10].
With `CN1CCC2(CC1)NC(=O)c1c(c3ccc(Cl)c(Cl)c3n1C)C2C#N` (stereo not given), the growth was 44.8% in assay [1]; 34.3% in assay [2]; 77.8% in [3]; 90.6% in [4]; 67.1% in assay [5]; 37.8% in assay [6]. The growth in assay [7] was -69.4% (active); in assay [8], 76.6%; in assay [9] it was 70.4%; in assay [10], 99.6%.
Consider `CN(C)c1ccc(N=C2C=CC(=O)c3ccccc32)cc1`, for which the growth was 61.4% in [1]; 84.7% in assay [2]; 70.7% in assay [3]; 87.5% in assay [4]; 65.2% in assay [5]; -56.1% (active) in assay [6]. For the same compound, the growth in assay [7] is 22.5%; in assay [8], 40.9%; in assay [9] it was 73.6%; in assay [10], 64.9%.
As for `CC/C(=N\N=C(/CC)c1ccc(Br)cc1)c1ccc(Br)cc1`, the growth was 74.1% in assay [1]; 89.9% in assay [2]; 108% in [3]; 105% in [4]; 94.2% in assay [5]; 104% in assay [6]. Besides, the growth is 87.9% in [7], 98.7% in [8], 104% in assay [9] and 97.3% in assay [10].
As to `CNc1ccc(CSc2ccc(C)cc2)cc1`, the growth was 100% in [1]; 60.7% in [2]; 93.3% in assay [3]; 52.4% in assay [4]; 60% in assay [5]; 67.7% in [6]. Moreover, the growth in assay [7] was 86.2%; in [8], 92.1%; in [9], 93.8%; in assay [10], 96.8%.
Take `N#Cc1ncc(-c2ccc(C(F)(F)F)cc2)c(NCc2cc(C(F)(F)F)cc(C(F)(F)F)c2)n1`: the growth was 9.29% (active) in assay [1]; 37.9% in assay [2]; 29.8% in [3]; 27.3% in [4]; 1.54% (active) in assay [5]; 75.3% in assay [6]. The growth is 19.4% in assay [7], 14.9% in assay [8], 39.3% in assay [9] and -2.7% (active) in [10].
Regarding `CSc1nn(-c2ccccc2)c2ncnc(Oc3ccc(C)cc3)c12`, the growth in [1] was 99.3%; in assay [2], 75.1%; in assay [3] it was 102%; in assay [4] it was 91.2%; in assay [5] it was 82.5%; in assay [6], 94.5%. Moreover, the growth in assay [7] is 99.6%; in assay [8] it was 95%; in assay [9], 99.5%; in [10], 75.3%.
As for `CC(=O)c1cc(Br)ccc1O`, the growth in assay [1] was 116%; in [2] it was 106%; in assay [3], 109%; in [4], 108%; in assay [5], 93.5%; in [6], 104%. Moreover, the growth was 104% in [7], 103% in [8], 105% in assay [9] and 106% in [10].
On to `CC(=O)n1c(-c2ccc(Cl)c(Cl)c2)cn(-c2ccc(Cl)cc2)c1=O`, for which the growth is 12.8% in assay [1]; -0.456% (active) in assay [2]; 18.4% in [3]; 26.6% in assay [4]; -31.2% (active) in assay [5]; 9.15% (active) in assay [6]. In addition, the growth in assay [7] was 18%; in assay [8] it was 18.2%; in assay [9], 7.17% (active); in [10], 80.9%.
As for `CCN(CC)CCOc1nc2ccccc2c2c1-c1ccc(OC)cc1C2=O`, the growth in assay [1] was -12.9% (active); in assay [2], 1.69% (active); in [3], 24.6%; in [4], -10.8% (active); in [5], 7.51% (active); in [6] it was -84% (active). For the same compound, the growth was 8.63% (active) in [7], -47.2% (active) in assay [8], 4.25% (active) in [9] and -2.62% (active) in [10].
Turning to `CCCCCCNC(=O)Oc1ccc(/C(=C(/CC)Cc2ccccc2)c2ccc(OCCN3CCCCC3)cc2)cc1`, the growth is 20.3% in [1]; 80.2% in [2]; 85.9% in assay [3]; 69.3% in assay [4]; 73.2% in assay [5]; 84.5% in [6]. Moreover, the growth in assay [7] was 99.5%; in assay [8], 96.8%; in assay [9] it was 96.4%; in [10], 91.3%.
Regarding `Cc1cc2c(C)c3cc(C)c(N)cc3nc2cc1N`, the growth is -25.5% (active) in [1]; 21.8% in assay [2]; 18.3% in assay [3]; 14.9% in assay [4]; 7.77% (active) in [5]; 19.8% in [6]. Also, the growth in [7] is 24.2%; in [8], 4.46% (active); in assay [9] it was 38.9%; in assay [10], -18.1% (active).
Take `COc1ccc(-c2nc(-c3nc4ccc(OC)cc4[nH]3)cc3c2[nH]c2ccccc23)cc1`: the growth in assay [1] is 17.4%; in assay [2], 67.3%; in [3], 37.5%; in [4] it was 14.3%; in [5], 25.8%; in assay [6], 49.9%. For the same compound, the growth was 50% in assay [7], 27.2% in assay [8], 47.7% in assay [9] and 11.2% in [10].
Take `COc1cc(-c2nnc(-c3c(-c4ccc(F)cc4)nc4ccccn34)o2)cc(OC)c1OC`: the growth in assay [1] is 84.3%; in assay [2], 2.43% (active); in [3], 78.4%; in [4], 59.5%; in assay [5], 90.7%; in [6], 63.3%. The growth is 89.9% in assay [7], 69.7% in [8], 87.5% in assay [9] and 106% in assay [10].
Consider `O=C(Nc1ccc(CN2CCc3nc4cc(O)c(O)cc4cc32)cc1)c1ccc(Cl)c(Cl)c1`, for which the growth in assay [1] was 109%; in [2], 89.2%; in assay [3], 96.7%; in assay [4], 105%; in assay [5] it was 101%; in assay [6] it was 90.7%. For the same compound, the growth in [7] is 97%; in assay [8], 104%; in [9], 96.8%; in assay [10] it was 105%.
Consider `CC(C)=NNc1ncnc2c1ncn2C1OC(CO)C(O)C1O` (stereo not given), for which the growth in assay [1] is 18.1%; in [2] it was 32.1%; in [3], 42.5%; in [4], 29.1%; in assay [5], 17.7%; in assay [6] it was 20.5%. In addition, the growth in assay [7] is 34.7%; in [8], 7.06% (active); in assay [9], 54.7%; in assay [10], 41.4%.
